This is an account of results in PubChem BioAssay (NCATS).

Each structure is given as a SMILES string. Several values for one entry are separate records, joined by “and”; a condition that tells them apart may be missing. Identical values can stand only once. Results filed as inconclusive are left out. Some compounds were tested as several samples or in several runs, with calls that do not always agree. Activity calls are given as the source filed them. Unless noted, calls follow the shape of the dose curve; as a rule, active = well fitted curve in the direction sought with a large enough effect; inconclusive = small, poorly fitted or top-dose-only effect, or another doubt; inactive = no such curve, though single readings can be large; an effect the other way counts as inactive or inconclusive.

For assay [1], the target named is Catechol O-methyltransferase (Homo sapiens) (UniProt P21964). Nature of the assay: Confirmatory Screen for Target Class Profiling of Small Molecule Inhibitors of Methyltransferases (AID 1745852; calls by dose curve; also: potency is read from the fitted curve at half-maximal effect; as to activity change, negative = inhibition: % is scaled to controls: 0 for no effect and ±100 for the full control effect). The settings on record: MTase-Glo luminescence, SAH detection, recombinant enzyme; measured here: COMT max response; stronger effect = lower value.
Catechol O-methyltransferase (Homo sapiens), sequence (P21964 whole entry, looked up): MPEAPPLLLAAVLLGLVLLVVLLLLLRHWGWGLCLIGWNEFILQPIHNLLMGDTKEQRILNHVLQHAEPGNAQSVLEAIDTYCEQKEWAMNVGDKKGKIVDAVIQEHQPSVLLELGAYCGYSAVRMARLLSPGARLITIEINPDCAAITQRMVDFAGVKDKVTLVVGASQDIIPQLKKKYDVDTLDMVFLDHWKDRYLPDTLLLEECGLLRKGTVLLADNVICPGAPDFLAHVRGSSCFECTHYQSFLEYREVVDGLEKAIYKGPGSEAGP
Assay [2] deals with Guanidinoacetate N-methyltransferase (Homo sapiens) (UniProt Q14353). The description is as above. The settings on record: MTase-Glo luminescence, SAH detection, recombinant enzyme; activity change, negative = inhibition: at 57.3 µM (top of the series).
In assay [3] the target is Nicotinamide N-methyltransferase (Homo sapiens) (UniProt P40261). Described as above. The settings on record: MTase-Glo luminescence, SAH detection, recombinant enzyme; measured here: NNMT max response; stronger effect = lower value.
Nicotinamide N-methyltransferase (Homo sapiens), sequence (P40261 whole entry, looked up): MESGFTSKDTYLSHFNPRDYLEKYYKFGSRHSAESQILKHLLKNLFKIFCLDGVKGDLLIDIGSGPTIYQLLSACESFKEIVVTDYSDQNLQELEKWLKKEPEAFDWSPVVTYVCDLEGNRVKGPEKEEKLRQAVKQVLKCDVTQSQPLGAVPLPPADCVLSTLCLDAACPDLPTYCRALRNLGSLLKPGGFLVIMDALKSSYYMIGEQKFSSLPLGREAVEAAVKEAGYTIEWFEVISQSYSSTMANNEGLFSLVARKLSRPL
Assay [4] concerns the target Phenylethanolamine N-methyltransferase (Homo sapiens) (UniProt P11086). The assay is described as above. The settings on record: MTase-Glo luminescence, SAH detection, recombinant enzyme; measured here: PNMT max response; stronger effect = lower value.
The nature of assay [5]: NCATS anti-infectives library activity on HEK293 viability as a counter-qHTS vs the C. elegans viability qHTS (AID 1745854). Also: % is scaled to controls: 0 for no effect and ±100 for the full control effect. The settings on record: HEK293 viability counter-screen; series mostly up to 41.8 µM. The essentials: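 HEK293 cells, 1500 per well, exposed 24 hr at 37C in 5% CO2 to compounds in a 1:5 titration, up to 41.7 uM final. Viability read as CellTiter-Glo luminescence after 10 min at room temperature.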
A general note: In qHTS, concentration-response curves come from the screen itself.

Assay [6] has as its target Rap guanine nucleotide exchange factor 3 (Homo sapiens) (UniProt O95398). In words: Confirmatory qHTS for agonist of cAMP-regulated guanine nucleotide exchange factor 3 (EPAC1) (AID 1645881).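 Also: EPAC1 catalysed release of BODIPY-GDP from Rap1B seen as fluorescence loss; nearly all actives have a fitted effect of over 75% in size.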 The settings on record: EPAC1 Rap1B BODIPY-GDP exchange fluorescence, 100% = cAMP control response; series mostly up to 154 µM.
The target of assay [7] is Rap guanine nucleotide exchange factor 4 (Homo sapiens) (UniProt Q8WZA2). In words: Confirmatory qHTS for antagonist of cAMP-regulated guanine nucleotide exchange factor 4 (EPAC2) (AID 1645885). Also: nearly all actives have a fitted effect of over 25% in size. Also: potency is read from the fitted curve at half-maximal effect. As to activity change, negative = inhibition: % is scaled to controls: 0 for no effect and ±100 for the full control effect. To be noted: EPAC2 Rap1B-BODIPY-GDP exchange fluorescence, biochemical; series mostly up to 12.7 µM.
Rap guanine nucleotide exchange factor 4 (Homo sapiens), sequence (Q8WZA2 whole entry, looked up): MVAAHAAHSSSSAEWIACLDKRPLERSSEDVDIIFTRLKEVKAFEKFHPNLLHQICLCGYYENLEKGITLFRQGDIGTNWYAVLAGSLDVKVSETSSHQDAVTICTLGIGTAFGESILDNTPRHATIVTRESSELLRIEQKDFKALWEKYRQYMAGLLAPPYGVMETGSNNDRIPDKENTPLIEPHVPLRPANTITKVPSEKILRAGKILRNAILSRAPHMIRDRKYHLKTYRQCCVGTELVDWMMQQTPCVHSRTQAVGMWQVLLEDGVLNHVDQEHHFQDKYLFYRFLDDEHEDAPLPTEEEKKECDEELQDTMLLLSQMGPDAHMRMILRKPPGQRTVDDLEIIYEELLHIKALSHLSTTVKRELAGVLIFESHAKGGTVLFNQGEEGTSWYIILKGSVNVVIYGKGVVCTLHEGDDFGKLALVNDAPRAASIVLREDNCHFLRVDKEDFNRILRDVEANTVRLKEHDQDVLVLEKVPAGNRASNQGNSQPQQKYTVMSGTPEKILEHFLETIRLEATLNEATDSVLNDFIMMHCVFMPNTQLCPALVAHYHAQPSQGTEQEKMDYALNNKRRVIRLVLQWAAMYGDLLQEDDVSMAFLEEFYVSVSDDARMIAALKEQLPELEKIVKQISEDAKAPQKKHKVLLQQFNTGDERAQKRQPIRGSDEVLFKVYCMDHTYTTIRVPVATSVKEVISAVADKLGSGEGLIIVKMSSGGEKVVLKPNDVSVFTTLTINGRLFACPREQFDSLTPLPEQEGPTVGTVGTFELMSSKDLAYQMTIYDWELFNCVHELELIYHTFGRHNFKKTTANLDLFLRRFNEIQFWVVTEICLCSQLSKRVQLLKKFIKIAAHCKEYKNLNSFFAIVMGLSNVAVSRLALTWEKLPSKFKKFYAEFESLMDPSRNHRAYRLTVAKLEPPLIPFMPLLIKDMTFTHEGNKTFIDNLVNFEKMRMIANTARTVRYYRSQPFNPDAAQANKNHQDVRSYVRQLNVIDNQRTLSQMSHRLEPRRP
Assay [8] has as its target Rap guanine nucleotide exchange factor 3 (Homo sapiens) (UniProt O95398). Nature of the assay: Confirmatory qHTS for antagonist of cAMP-regulated guanine nucleotide exchange factor 3 (EPAC1) (AID 1645880). Also: nearly all actives have a fitted effect of over 55% in size. Also: potency is read from the fitted curve at half-maximal effect. The settings on record: EPAC1 Rap1B-BODIPY-GDP exchange, fluorescence; series mostly up to 115 µM. The method, boiled down: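 Nucleotide exchange uses 100 nM EPAC1, 250 nM RAP1B-BODIPY-GDP and 50 uM GDP, with compounds in a concentration-titration series. After 5 min at room temperature, fluorescence (480 nm ex/540 nm em) is read every 5 min for 30 min. Data are normalized to control ATA and DMSO.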

For assay [9], the target named is Rap guanine nucleotide exchange factor 4 (Homo sapiens) (UniProt Q8WZA2). In words: Confirmatory qHTS for agonist of cAMP-regulated guanine nucleotide exchange factor 4 (EPAC2) (AID 1645884).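 Also: nucleotide exchange releases bodipy-GDP from Rap1 and this lowers its fluorescence; % is scaled to controls: 0 for no effect and ±100 for the full control effect; nearly all actives have a fitted effect of over 65% in size.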 The settings on record: EPAC2 GEF activity, Rap1B-BODIPY-GDP fluorescence, percent relative to cAMP agonist control; series mostly up to 154 µM.
Assay [10] deals with Rap guanine nucleotide exchange factor 3 (Homo sapiens) (UniProt O95398). In words: Counterscreen qHTS for antagonist of cAMP-regulated guanine nucleotide exchange factor 3 (EPAC1) (AID 1645888).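 Also: fluorescence loss as bound BODIPY-GDP is released from Rap1B; % of control where 0% means no effect.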 To be noted: Rap1B-BODIPY-GDP nucleotide exchange, fluorescence; series mostly up to 30.8 µM. The essentials:
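Rap1B–BODIPY-GDP (250 nM) with 50 uM GDP; compounds pin-transferred to 9.74 nM–152 uM final (activator) or from 7.32 nM upwards (inhibitor). Fluorescence Ex/Em 480/540 nm read at 5 and 30 min, then after adding cAMP or buffer, at room temperature.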
(The purpose of a counterscreen is to sort out artefacts and off-target activity.)

Phenylethanolamine N-methyltransferase (Homo sapiens), sequence (P11086 whole entry, looked up): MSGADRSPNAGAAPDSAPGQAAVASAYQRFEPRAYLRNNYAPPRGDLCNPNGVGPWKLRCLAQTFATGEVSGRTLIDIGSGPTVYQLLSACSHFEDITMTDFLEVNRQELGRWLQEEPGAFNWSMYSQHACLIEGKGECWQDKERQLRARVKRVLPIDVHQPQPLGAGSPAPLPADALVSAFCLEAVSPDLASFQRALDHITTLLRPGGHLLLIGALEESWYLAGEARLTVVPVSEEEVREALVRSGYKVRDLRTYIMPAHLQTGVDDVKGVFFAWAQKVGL
Rap guanine nucleotide exchange factor 3 (Homo sapiens), sequence (O95398 whole entry, looked up): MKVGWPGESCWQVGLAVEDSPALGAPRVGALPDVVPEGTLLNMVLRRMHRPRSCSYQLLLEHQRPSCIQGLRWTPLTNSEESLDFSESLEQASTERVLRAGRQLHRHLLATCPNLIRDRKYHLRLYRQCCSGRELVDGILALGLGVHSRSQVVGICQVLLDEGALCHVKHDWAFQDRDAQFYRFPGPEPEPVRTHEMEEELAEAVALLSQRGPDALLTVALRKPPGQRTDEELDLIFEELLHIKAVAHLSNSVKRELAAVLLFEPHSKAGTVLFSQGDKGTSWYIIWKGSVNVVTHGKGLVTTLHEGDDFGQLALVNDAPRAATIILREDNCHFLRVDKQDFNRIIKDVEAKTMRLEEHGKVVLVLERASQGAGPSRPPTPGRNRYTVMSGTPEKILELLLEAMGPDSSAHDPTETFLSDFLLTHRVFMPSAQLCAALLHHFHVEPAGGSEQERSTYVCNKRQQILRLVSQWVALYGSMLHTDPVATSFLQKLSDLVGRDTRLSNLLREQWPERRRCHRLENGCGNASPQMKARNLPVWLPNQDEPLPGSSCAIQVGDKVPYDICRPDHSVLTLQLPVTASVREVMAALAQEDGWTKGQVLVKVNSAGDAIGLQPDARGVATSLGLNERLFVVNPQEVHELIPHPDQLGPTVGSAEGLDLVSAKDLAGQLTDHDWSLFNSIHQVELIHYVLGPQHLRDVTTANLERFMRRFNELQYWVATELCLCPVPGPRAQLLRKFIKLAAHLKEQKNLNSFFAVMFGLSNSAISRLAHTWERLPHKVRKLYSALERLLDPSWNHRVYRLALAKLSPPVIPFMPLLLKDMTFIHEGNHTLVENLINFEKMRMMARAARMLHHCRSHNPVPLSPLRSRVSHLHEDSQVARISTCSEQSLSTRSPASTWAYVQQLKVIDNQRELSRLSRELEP

Turning to `CN1C[C@H](CNC(=O)OCc2ccccc2)C[C@@H]2c3cccc4c3c(cn4C)C[C@H]21`, the activity in assay [1] was -5.5%; in [3] it was -16.1%; in [4], -5.43%. In addition, in assay [2], the activity change, negative = inhibition is 5.68%.
In the case of `N#CC(C#N)=Cc1ccc(O)c(O)c1`, the figures for the activity in [1], in assay [3] and in [4] were 34.9%, -6.68% and -1.74%, respectively. The activity change, negative = inhibition in assay [2] was 1.06%.
With `Cc1sc2c(c1C)C(c1ccc(Cl)cc1)=N[C@@H](CC(=O)OC(C)(C)C)c1nnc(C)n1-2`, the outcome in assay [5] is “inactive”.
For `Oc1cc(Cl)ccc1Oc1ccc(Cl)cc1Cl`, the outcome in [6] was “inactive”. For the same molecule, in assay [7], the Potency is 52 µM (active).
Consider `CC[C@@H](CO)NC(=O)[C@@H]1C=C2c3cccc4c3c(cn4C)C[C@H]2N(C)C1`, for which the activity in [1] was 1.79%; in assay [3], -2.9%; in assay [4], -4.59%. Moreover, the activity change, negative = inhibition in assay [2] is -1.19%.
As to `NCC(CC(=O)O)c1ccc(Cl)cc1` (centres undefined), the outcome in [5] was “inactive”.
Turning to `C[C@H]1O[C@@H](O[C@H]2[C@@H](O)C[C@H](O[C@H]3[C@@H](O)C[C@H](O[C@H]4CC[C@@]5(C)[C@H](CC[C@@H]6[C@@H]5CC[C@]5(C)[C@@H](C7=CC(=O)OC7)CC[C@]65O)C4)O[C@@H]3C)O[C@@H]2C)C[C@H](O)[C@@H]1O`, the Potency result in assay [8] was “inactive”. For the same molecule, the outcome in assay [6] and in [9] was “inactive” each time.
For `O=c1oc2ccccc2c(O)c1C(CC(O)c1ccc(-c2ccc(Br)cc2)cc1)c1ccccc1` (centres undefined), the Potency is 15.7 µM (active) in [8] and 44.1 µM (active) in assay [7]. Also, the outcome in [6] and in assay [9] was “inactive” in each case.
On to `CC(C)=CC1C(C(=O)OCc2cccc(Oc3ccccc3)c2)C1(C)C` (centres undefined), for which the Potency result in assay [8] and in [7] was “inactive” in each case. Besides, the outcome in assay [6] and in assay [9] was “inactive” in each case.
Consider `CC[N+](CC)(CC)CC`, for which the activity in assay [1] is 2.75%; in assay [3] it was -4.15%; in [4], 4.2%. In assay [2], the activity change, negative = inhibition came out at 3.74%.
Consider `O=c1[nH]c2ccccc2n1C1CCN(CCCC(c2ccc(F)cc2)c2ccc(F)cc2)CC1`, for which, in [8], the Potency entry is “inactive”. Moreover, the outcome in [6] and in assay [9] was “inactive” in each case.
For `CC(C)=CCOc1c2occc2cc2ccc(=O)oc12`, the values for the activity in assay [1], in assay [3] and in assay [4] were -8.52%, -26.3% and -3.85%, respectively. Further, in [2], the activity change, negative = inhibition was -1.68%.
Turning to `Nc1ccncc1`, the activity in assay [1] was 0%; in [3], -30.8%; in [4] it was -0.809%. Further, the Potency in assay [2] was 30.6 µM (active).
On to `CC(C)(C)CC(C)(C)c1ccc(O)cc1`, for which the outcome in [6] and in assay [9] was “inactive” in each case. In addition, in assay [7], the Potency was 49.4 µM (active) and 56.9 µM (active).
Take `Clc1ccc(COC(Cn2ccnc2)c2ccc(Cl)cc2Cl)cc1` (centres undefined): the outcome in [6], in assay [9] and in assay [10] was “inactive” in each case. In [7], the Potency is 44.1 µM (active) and inactive.
